According to PubChem BioAssay AID504423 (Broad Institute, 2011):
“And” between values parts separate entries of the source, which are not always exact repeats. Equal entries are not always repeated. About 260 (0.076%) of roughly 340,000 compounds were called active.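 Rule for the calls: active = highest replicate inhibition at or above 60% at 9 µM, even if other replicates fall short; inactive = all replicates below 60% inhibition.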 Only a selection was taken, and actives are over-represented in it overall.

What follows are compounds tested on Kaposi's sarcoma herpesvirus LANA C-terminal domain (residues 932-1162) DNA binding (assay: inhibitors of KSHV C-LANA binding to DNA, primary screen, biochemical, fluorescence polarization, FAM-LBS DNA, MBP-C-LANA, single point (AID 504423;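 note: 0% = neutral control wells and 100% = 4 µM acridine orange control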)). Conditions: at 9 µM, stronger effect = higher value.

inhibition, inactive:
O=C(CNCc1ccc(Cl)cc1)Nc1cccc(C(=O)O)c1 0.621%
CCN(CC(=O)NC(C)C)C(=O)CCNC(=O)c1ccc(Cl)cc1 -0.0284%
CCC(CC)C(=O)Nc1cc(C(=O)OC)cc(C(=O)OC)c1 -1.15%
COc1cccc(COC(=O)C2CCN(S(=O)(=O)c3ccc(Cl)cc3)CC2)c1OC 0.51%
Cc1sc2ncn(CC(=O)NCCCC(=O)NCc3ccc(F)cc3)c(=O)c2c1C 0.451%
Clc1ccc(C2=CSC3=Nc4cccc5cccc(c45)N23)cc1 0.203%
CC1CCN(C(=O)c2ccccc2NC(=O)Cc2ccccc2)CC1 2.17%
Cc1cc(NC(=O)/C=C/C(=O)N(c2ccccc2C)C(C(=O)NC2CCCC2)c2ccc(F)cc2)no1 (centres undefined) 0.894%
Cc1ccccc1CN1C[C@@H]2C[C@@H](c3cn(C)nc3-c3ccccc3)N3CCC[C@@]23C1=O -1.95%
COc1ccc(C2C(C#N)=C(N)Oc3cc(N)ccc32)cc1OC (centres undefined) -0.0442%
O=C(Cc1ccc(S(=O)(=O)N2CCOCC2)s1)Nc1ccc(Br)c(C(F)(F)F)c1 -0.373%
COc1ccccc1CNS(=O)(=O)c1cc(C(=O)NCc2ccccn2)c(Cl)cc1Cl 2.38%
COc1ccc(C(=O)Nc2ccc(C(=O)NCC3CCCO3)cc2)c(OC)c1OC (centres undefined) 2.3%
Fc1ccccc1Cc1ccc(Cl)nn1 -0.587%
Cn1c(SCC(=O)N2CCCCC2)nc2c(c1=O)SCC2 -1.34%
C=CC1=C(C(=O)O)N2C(=O)[C@@H](NC(=O)/C(=N\OCC(=O)O)c3csc(N)n3)[C@H]2SC1 22.9%
COc1ccc(Cc2nnc(SCC(=O)c3cccc([N+](=O)[O-])c3)n2C)cc1 0.228%
O=C(c1ccccc1)N1CCC(CC2CC(c3ccc(Cl)cc3)=NO2)(C(=O)NCC2CCCCC2)CC1 (centres undefined) 2.87%
NC(N)=NCCCc1cn(CC(=O)N2CCNCC2)nn1 -0.256%
C[C@H](CO)N1C[C@H](C)[C@H](CN(C)C(=O)Nc2ccc(C(F)(F)F)cc2)Oc2c(NC(=O)c3ccncc3)cccc2C1=O -3.26%
C=CCN(Cc1nc(-c2cc(OC)c3c(c2)OCO3)oc1C)C1CCS(=O)(=O)C1 (centres undefined) -0.881%
COC(=O)c1ccc([C@@H](O)[C@H](C)C(=O)CC(=O)OC(C)(C)C)cc1 2.15%
CCn1c(=S)sc2c(=O)n(CC(=O)Nc3cccc(Br)c3)c(C)nc21 -0.393%
Cc1cc(C#N)c(SCC(N)=O)nc1-c1ccc(F)cc1 -0.398%
CCCn1nc(NC(=O)C(C)C)c2cc3cc(OC)ccc3nc21 -1.15%
Cc1cc(C)c(NC(=O)CN2CCCCCC2)c(C)c1 1.26%
CN(C)/C=C(/C(=O)c1ccccc1Cl)S(C)(=O)=O 0.122%
Cc1cccc(-c2nc3c(c(SCC(=O)N4CCOCC4)n2)CCCC3)c1 -0.478%
CCCCC(CC(C)O)c1n[nH]c(=S)n1-c1ccccc1 (centres undefined) 0.671%
Cc1ccc2c(c1)N(CC(=O)N1CCCc3ccccc31)C(=O)C(C)O2 (centres undefined) 2.64%
COc1ccccc1-c1c(C#N)c(N)nc2c1CCC2 1.17%
Cc1c(C=O)n(C)n(-c2ccccc2)c1=O 0.314%
CC(=O)Oc1cc2c(C(=O)NCCN3CCOCC3)c(C)oc2c2ccccc12 -0.716%
CCCN(CC(=O)Nc1ccc(OC)c(OC)c1)CC(=O)Nc1ccc(F)c(F)c1F 3.86%
O=C1OC(Oc2ccc(Br)cc2)(c2ccccc2)c2ccccc21 (centres undefined) -1.96%
CCOC(=O)C1=C(O)/C(=C/c2ccc(OCC(=O)Nc3ccc(C)cc3)cc2)N=C1C 0.825%
CCCCN(CCCC)CCCNC(=O)CN1C(=O)COc2ccc(S(=O)(=O)N3CCC(C)CC3)cc21 0.15%
CO/N=C(\C(=O)N[C@@H]1C(=O)N2C(C(=O)O)=C(COC(C)=O)CS[C@H]12)c1csc(N)n1 (stereo in doubt) 8.29% and 6.28% and 10.6%
CC(=O)Nc1ccc(SCC(=O)Nc2ccccc2Oc2ccccc2)cc1 1.36%
COCc1ccc(CN2CCC(Oc3ccc(C(=O)NCc4ccccn4)cc3)CC2)o1 -1.54%
CC(NC(=O)CN(C)S(=O)(=O)c1ccc(F)cc1)C1CC2CCC1C2 (centres undefined) -0.793%
Cc1ccc(S(=O)(=O)/N=C(\N)c2ccc(F)cc2)cc1 -0.0435%

inhibition, active:
Cc1nn(C)cc1N1C(=O)c2cccc3c(N)ccc(c23)C1=O 73%
CCCN(CCC)C(=O)C1c2ccccc2Oc2ccccc21 88.3%
